# Reference: the supplement of paper PMC8728848
# Shown is part of a subset that was picked to be rich in the strongest signals.
# How the values were obtained:
# Assay in all cases: glycan array binding signal (z-score within array); higher = stronger binding
# Details in all cases: glycan notation: IUPAC condensed, linker removed
# [1] = molecular target: Fuc(a1-2)Gal(b1-3)GlcNAc(b1-3)[Gal(b1-4)GlcNAc(b1-6)]Gal(b1-4)Glc
# Summary of the method: (§1)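 The binding signal is a Z-score computed within each array and averaged over linkers. Arrays of the same protein sequence at different concentrations or buffers were also averaged together. Data originate from 3228 arrays in the Consortium for Functional Glycomics database, kept only where the protein sequence was available.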
# [2] = molecular target: Fuc(a1-2)Gal(b1-4)[Fuc(a1-3)]GlcNAc
# Summary of the method: as §1
# [3] = molecular target: Fuc(a1-2)[Gal(a1-3)]Gal(b1-4)GlcNAc(b1-2)Man(a1-3)[Fuc(a1-2)[Gal(a1-3)]Gal(b1-4)GlcNAc(b1-2)Man(a1-6)]Man(b1-4)GlcNAc(b1-4)GlcNAc
# Summary of the method: as §1
# [4] = molecular target: Fuc(a1-2)[Gal(a1-3)]Gal(b1-4)GlcNAc(b1-2)Man(a1-3)[Fuc(a1-2)[Gal(a1-3)]Gal(b1-4)GlcNAc(b1-2)Man(a1-6)]Man(b1-4)GlcNAc(b1-4)[Fuc(a1-6)]GlcNAc
# Summary of the method: as §1
# [5] = molecular target: Fuc(a1-2)[Gal(a1-3)]Gal(b1-4)[Fuc(a1-3)]Glc
# Summary of the method: as §1
# [6] = molecular target: Fuc(a1-2)[GalNAc(a1-3)]Gal(b1-4)GlcNAc(b1-2)Man(a1-3)[Fuc(a1-2)[GalNAc(a1-3)]Gal(b1-4)GlcNAc(b1-2)Man(a1-6)]Man(b1-4)GlcNAc(b1-4)GlcNAc
# Summary of the method: as §1
# [7] = molecular target: Fuc(a1-2)[GalNAc(a1-3)]Gal(b1-4)GlcNAc(b1-3)Gal(b1-4)GlcNAc
# Summary of the method: as §1
# [8] = molecular target: Fuc(a1-2)[GalNAc(a1-3)]Gal(b1-4)GlcNAc(b1-3)Gal(b1-4)GlcNAc(b1-3)Gal(b1-4)GlcNAc
# Summary of the method: as §1
# Gal(b1-3)GlcNAc = molecular target: Gal(b1-3)GlcNAc
# Summary of the method: as §1
# [9] = molecular target: Gal(b1-3)GlcNAc(b1-3)Gal(b1-4)Glc
# Summary of the method: as §1
# [10] = molecular target: Gal(b1-3)[Neu5Ac(b2-6)]GalNAc
# Summary of the method: as §1
# [11] = molecular target: Gal(b1-4)GlcNAc(b1-3)Gal(b1-4)Glc
# Summary of the method: as §1
# [12] = molecular target: Gal(b1-4)GlcNAc(b1-3)Gal(b1-4)GlcNAc(b1-3)Gal(b1-4)GlcNAc
# Summary of the method: as §1
# [13] = molecular target: GalNAc(a1-3)GalNAc(a1-3)Gal(a1-4)Gal(b1-4)GlcNAc
# Summary of the method: as §1
# [14] = molecular target: GalNAc(b1-3)Gal(a1-6)Gal(b1-4)Glc
# Summary of the method: as §1
# [15] = molecular target: GlcNAc(a1-4)Gal(b1-4)GlcNAc(b1-3)Gal(b1-4)GlcNAc(b1-3)Gal(b1-4)GlcNAc
# Summary of the method: as §1
# [16] = molecular target: GlcNAc(a1-6)Gal(b1-4)GlcNAc
# Summary of the method: as §1
# GlcNAc(b1-3)Gal = molecular target: GlcNAc(b1-3)Gal
# Summary of the method: as §1
# Kdn(a2-3)Gal(b1-3)GlcNAc = molecular target: Kdn(a2-3)Gal(b1-3)GlcNAc
# Summary of the method: as §1
# Man(b1-4)GlcNAc = molecular target: Man(b1-4)GlcNAc
# Summary of the method: as §1
# [17] = molecular target: Neu5Ac(a2-3)Gal(b1-3)[Fuc(a1-4)]GlcNAc(b1-3)Gal(b1-3)[Fuc(a1-4)]GlcNAc
# Summary of the method: as §1
# Neu5Ac(a2-3)Gal(b1-4)Glc = molecular target: Neu5Ac(a2-3)Gal(b1-4)Glc
# Summary of the method: as §1
# [18] = molecular target: Neu5Ac(a2-3)Gal(b1-4)GlcNAc(b1-3)Gal(b1-4)GlcNAc
# Summary of the method: as §1
# [19] = molecular target: Neu5Ac(a2-3)Gal(b1-4)GlcNAc(b1-3)GalNAc
# Summary of the method: as §1
# [20] = molecular target: Neu5Ac(a2-3)[Neu5Ac(a2-6)]GalNAc
# Summary of the method: as §1
# Neu5Ac(a2-6)Gal(b1-4)Glc = molecular target: Neu5Ac(a2-6)Gal(b1-4)Glc
# Summary of the method: as §1
# [21] = molecular target: Neu5Ac(a2-6)Gal(b1-4)GlcNAc(b1-3)Gal(b1-4)GlcNAc(b1-3)Gal(b1-4)GlcNAc
# Summary of the method: as §1
# [22] = molecular target: Neu5Ac(a2-6)Gal(b1-4)GlcNAc(b1-3)Gal(b1-4)[Fuc(a1-3)]GlcNAc(b1-3)Gal(b1-4)[Fuc(a1-3)]GlcNAc
# Summary of the method: as §1
# Neu5Ac(a2-6)GalNAc = molecular target: Neu5Ac(a2-6)GalNAc
# Summary of the method: as §1
# [23] = molecular target: Neu5Gc(b2-6)Gal(b1-4)GlcNAc
# Summary of the method: as §1
binder,measurement,setting,value
Gal 3 (Canis lupus) (protein) MADSFSLNDALSGSGNPNPQGWPGPWGNQPAGAGGYPGASYPGAYPGQAPPGGYPGQAPPGGYPGQAPPGGYPGQAPPGGYPGQAPPGGYPGQAPPGTYPGPTAPAYPGPTAPGTQPGQPSGPGAYPPPGQPSAPGAYPAAGPFGIPAGPLTVPYDLPLPGGVKPRMLITILGTVRPSANRLALDFKRGNDVAFHFNPRFNEDNKRVIVCNTKLDNIWGKEERQAAFPFESGKPFKIQVLVESDHFKVAVNDAHLLQYNHRMKNLPEISKLGISGDIDLTSASYAMI,glycan array binding signal (z-score),[1],-0.147
same,glycan array binding signal (z-score),[2],-0.259
same,glycan array binding signal (z-score),[3],7.41
same,glycan array binding signal (z-score),[4],4.22
same,glycan array binding signal (z-score),[5],-0.118
same,glycan array binding signal (z-score),[6],7.54
same,glycan array binding signal (z-score),[7],5.05
same,glycan array binding signal (z-score),[8],5.42
same,glycan array binding signal (z-score),Gal(b1-3)GlcNAc,-0.231
same,glycan array binding signal (z-score),[9],-0.074
same,glycan array binding signal (z-score),[10],-0.259
same,glycan array binding signal (z-score),[11],0.512
same,glycan array binding signal (z-score),[12],5.09
same,glycan array binding signal (z-score),[13],-0.258
same,glycan array binding signal (z-score),[14],-0.254
same,glycan array binding signal (z-score),[15],3.48
same,glycan array binding signal (z-score),[16],-0.252
same,glycan array binding signal (z-score),GlcNAc(b1-3)Gal,-0.264
same,glycan array binding signal (z-score),Kdn(a2-3)Gal(b1-3)GlcNAc,-0.149
same,glycan array binding signal (z-score),Man(b1-4)GlcNAc,-0.261
same,glycan array binding signal (z-score),[17],-0.23
same,glycan array binding signal (z-score),Neu5Ac(a2-3)Gal(b1-4)Glc,-0.247
same,glycan array binding signal (z-score),[18],0.679
same,glycan array binding signal (z-score),[19],-0.205
same,glycan array binding signal (z-score),[20],-0.261
same,glycan array binding signal (z-score),Neu5Ac(a2-6)Gal(b1-4)Glc,-0.246
same,glycan array binding signal (z-score),[21],5.91
same,glycan array binding signal (z-score),[22],-0.23
same,glycan array binding signal (z-score),Neu5Ac(a2-6)GalNAc,-0.257
same,glycan array binding signal (z-score),[23],-0.25
